Assay outcomes as filed in PubChem.
3CLpro inhibitor: SARS-CoV 3CLpro protease inhibitors, primary screen, biochemical, quenched FRET; 0.14% of 290,000 active; AID 1706, 2009; inhibition, % at 6 µM; recombinant SARS-CoV 3CLpro, quenched FRET peptide cleavage; in the data active = inhibition above about 12%
DUSP3 inh: VHR1 phosphatase inhibitors, primary screen, biochemical, absorbance, uHTS. Dual specificity protein phosphatase 3 (Homo sapiens), P51452. recombinant VHR phosphatase, pNPP absorbance. inhibition, % at 13.3 µM. 0.52% of 290,000 active; in the data active = inhibition above about 50%
CCHFV vOTU inh: CCHFV vOTU protease inhibitors, primary screen, biochemical, Pep-AMC substrate, fluorescence. Crimean-Congo hemorrhagic fever virus L polyprotein viral ovarian tumor (vOTU) protease …. inhibition, % at 11.5 µM. 0.55% of 370,000 active. AID 651958, 2012; in the data active = inhibition above about 30%; note: 0% = vehicle wells with enzyme and 100% = no enzyme wells
RecA intein inh: Mtb RecA intein splicing inhibitors, primary screen, biochemical, fluorescence, HTS | inhibition, % (no concentration beside the values) | 0.75% of 290,000 active | Protein RecA (Mycobacterium tuberculosis (strain ATCC 25618 / H37Rv)), P9WHJ3 | cell-free RecA intein splicing; in the data active = inhibition above about 30%;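 note: 0% = vehicle wells and 100% = reference inhibitor control wells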
Target sequence (P9WHJ3 whole entry, looked up): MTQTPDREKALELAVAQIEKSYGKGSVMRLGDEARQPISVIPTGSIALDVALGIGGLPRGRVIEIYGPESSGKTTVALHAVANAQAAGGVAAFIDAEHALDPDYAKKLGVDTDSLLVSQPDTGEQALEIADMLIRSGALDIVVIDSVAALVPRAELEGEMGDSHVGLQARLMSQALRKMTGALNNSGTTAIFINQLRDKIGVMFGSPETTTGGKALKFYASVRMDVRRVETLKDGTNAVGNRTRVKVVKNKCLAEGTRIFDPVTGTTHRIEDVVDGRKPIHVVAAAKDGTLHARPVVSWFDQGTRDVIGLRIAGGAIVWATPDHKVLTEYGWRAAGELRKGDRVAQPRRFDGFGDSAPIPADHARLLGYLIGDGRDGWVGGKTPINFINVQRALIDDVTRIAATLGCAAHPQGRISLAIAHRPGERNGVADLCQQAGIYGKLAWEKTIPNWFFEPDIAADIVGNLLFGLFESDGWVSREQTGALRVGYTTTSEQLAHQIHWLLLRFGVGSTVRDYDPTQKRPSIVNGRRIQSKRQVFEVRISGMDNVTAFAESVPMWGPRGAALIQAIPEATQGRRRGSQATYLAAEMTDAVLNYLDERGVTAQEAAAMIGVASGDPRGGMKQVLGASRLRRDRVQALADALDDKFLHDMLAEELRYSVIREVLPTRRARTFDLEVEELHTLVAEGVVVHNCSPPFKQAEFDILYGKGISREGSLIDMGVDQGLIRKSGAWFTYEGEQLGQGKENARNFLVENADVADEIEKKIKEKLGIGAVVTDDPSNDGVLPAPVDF
GFP chromophore: counter-screen: blocks GFP chromophore formation, dose response, counter-screen, biochemical, fluorescence, homogeneous; shares compounds with RecA intein inh; cell-free GFP chromophore formation; EC50, µM; 83% of 2,100 active; AID 434968, 2010; call rule not given here
* = called active by the depositor; · = not tested or not shown. Most compounds without a hit are left out; they make up all but 1.5% or so of the library.

SMILES	3CLpro inhibitor	DUSP3 inh	CCHFV vOTU inh	RecA intein inh	GFP chromophore
O=C(O)CC/C(=N/NC(=O)CNC(=O)c1ccc2c(c1)OCCO2)c1ccccc1	0	8	6	-1	·
C=CCc1cccc(C=Nc2c[nH]c(=O)[nH]c2=O)c1O	-6	6	-12	·	>38
Cc1cc(/C=C(\C#N)C(=O)Nc2ccccc2)c(C)n1-c1cccnc1	-6	18	-31	3	·
CC1(C)CC(=O)C2=C(C1)OC(N)=C(C#N)C21CCC2(CC1)OCCO2	-2	4	-12	-5	·
CC1=NN(c2ccc(C)cc2C)C(=O)C1C(c1ccccc1)C1C(=O)N(c2ccc(C)cc2C)N=C1C (stereo not given)	1	3	·	90*	1.1*
CCCc1nn(C)c2c1C(c1ccncc1)C(C#N)=C(N)O2 (stereo not given)	1	4	1	64*	30*
CN1CCCCc2c1[nH]c1ccccc1c2=O	-3	1	11	-9	·
O=C(c1c[nH]c(C(=O)C(Cl)(Cl)Cl)c1)c1ccc(F)cc1Cl	8	5	19	54*	23*
O=C(O)COc1ccc(/C=C2/SC(=S)N(Cc3ccccc3)C2=O)cc1	-1	6	20	53*	36*
CCOC(=O)c1cc(C)nc(SC)c1C#N	-2	-14	5	-4	·
O=C(NCc1ccc2c(c1)OCO2)c1nc(S(=O)(=O)Cc2ccccc2F)ncc1Cl	1	-3	8	37*	8.9*
CC(C)(C)c1c(Cl)c(O)c(-c2ccccc2)c(=O)n1-c1ccccc1	8	-3	19	31*	>38
Cc1ccc(C(=O)c2coc3cc([N+](=O)[O-])c(O)c([N+](=O)[O-])c23)cc1	-1	30	3	34*	37*
CCN(CC)c1ccc(/C=C2\C(=O)N(c3nnc(C)c(=O)[nH]3)N=C2C)cc1	-2	9	17	81*	9.5*
O=C(Nc1ccc2ccccc2c1)c1cnccn1	-3	11	-7	5	·
O=c1[nH]c2ccc(Cl)cc2c(-c2ccccc2)c1SC(=S)N1CCCCC1	1	33	14	40*	>38
CC(=O)c1cc(-c2ccc(S(C)(=O)=O)cc2)c(=O)n2c1CCC2	·	·	-33	·	·
COc1ccc(C(N)c2nccc3cc(OC)c(OC)cc23)cc1OC (stereo not given)	7	-12	·	92*	>38
C=CC[C@@H](CC(=O)N(CCO)Cc1ccccc1)C(=O)N[C@H](COC(=O)[C@@H](CC=C)Cc1ccc(F)cc1)Cc1c[nH]c2ccccc12	·	·	14	·	·
O=C(c1cc(=O)[nH]c2ccccc12)N1CCN(c2ccc([N+](=O)[O-])cc2)CC1	10	-26	16	-2	·
COc1ccc(OC)c(NC(=O)Cc2ccc(NC3=NC4CS(=O)(=O)CC4S3)cc2)c1 (stereo not given)	-3	-6	0	38*	>38
CCOC(=O)Cn1c(COc2ccccc2OC)[n+](C)c2ccccc21	·	·	5	0	·
O=C1C(=O)c2ccccc2C(O)=C1CCCCl	3	-1	·	60*	12*
CC1=C(C)/C(=N/OC(=O)c2cccc([N+](=O)[O-])c2)C=CC1=O	4	-9	·	47*	>38
CN(CC(=O)Nc1cccc(F)c1)C(=O)CC1CC2CCC1C2 (stereo not given)	1	12	5	3	·
SMILES	3CLpro inhibitor	DUSP3 inh	CCHFV vOTU inh	RecA intein inh	GFP chromophore
CC(=O)Nc1ccc(NC(=O)CSc2ncc(C(=O)Nc3ccccc3)c(=O)n2C)cc1	·	·	14	31*	0.11*
CC(=O)Nc1ccc(NC(=O)c2nc(S(=O)(=O)Cc3ccccc3)ncc2Cl)cc1	-4	16	-4	40*	26*
CCS(=O)(=O)c1ncc(Cl)c(C(=O)Nc2ccc(C)cc2)n1	3	-18	-6	65*	23*
CC(NC(=O)c1ccccc1)C(=O)N/N=C/c1cccc([N+](=O)[O-])c1 (stereo not given)	-2	34	-8	-1	·
CCN(C(=O)COc1cccc2cccnc12)C1CCS(=O)(=O)C1 (stereo not given)	0	39	20	7	·
Cc1nnc(NC(=O)c2nc(S(=O)(=O)Cc3ccccc3C)ncc2Cl)s1	-3	-37	5	67*	>38
CC1=NN(CCC#N)C(=O)/C1=C/c1ccc(N(C)C)cc1	-4	60*	4	48*	11*
Cc1[nH]n(C)c(=O)c1C(=O)c1c(-c2ccccc2Cl)noc1C	-3	-7	-5	74*	17*
CCOC(=O)N1CCC2(CC1)C(C#N)=C(N)Oc1n[nH]c(C)c12	-1	2	10	80*	13*
Cc1ccc(-n2nc(C)c3c2OC(N)=C(C#N)C3c2cccs2)cc1 (stereo not given)	1	26	-1	65*	5*
Cc1cc(C(c2ccc(O)cc2)c2cc(C)c(O)cc2C)c(C)cc1O	-5	16	-3	33*	>38
OCCNc1ncnc2c1ncn2[C@H]1CN(Cc2ccc(Cl)cc2)C[C@@H](CO)O1	·	·	1	·	·
CC(C)(C)c1ccc(C(=O)NC(=S)Nn2cnnc2)cc1	0	39	13	-2	·
CC(C)=C1C2CCC1C(C(=O)Nc1sc(C)c(-c3ccc(C(C)C)cc3)c1C(N)=O)C2C(=O)O (stereo not given)	1	2	11	12	·
Nc1ccc(Nc2ccccc2N)cc1	3	5	18	58*	20*
CC(C)n1c(SCC(=O)NCc2ccco2)nnc1C1CC1	2	37	1	-2	·
Cc1nn(-c2ccccc2)c2c1C(c1ccncc1)C(C#N)=C(N)O2 (stereo not given)	-1	23	8	38*	17*
CCOC(=O)c1ccc(CC2S/C(=C(\C#N)C(C)=O)NC2=O)cc1 (stereo not given)	6	35	21	82*	>38
Cn1[nH]c(CSc2ccc(Cl)cc2)cc1=O	8	17	1	93*	27*
CC(C)c1nnc(NC(=O)c2nc(S(=O)(=O)Cc3ccccc3F)ncc2Cl)s1	0	-12	-3	83*	14*
Cc1[nH][nH]c(=O)c1C(c1cc([N+](=O)[O-])ccc1O)c1c(C)[nH][nH]c1=O	5	8	-2	96*	0.53*
O=C(Nc1ccc2ncccc2c1)c1cccc(Br)c1	0	-24	-7	-3	·
COc1cc(OC)c(OC)cc1CCC(C)NC(=O)Cc1ccccc1 (stereo not given)	-6	7	-10	-1	·
CCCCn1c(N)c(N(CCC(C)C)C(=O)CC2CCCCC2)c(=O)[nH]c1=O	·	·	-8	7	·
OC(COC(c1ccc(Cl)cc1)c1ccc(Cl)cc1)CN1CCc2ccccc2C1 (stereo not given)	-1	-5	17	30*	>38
Fc1ccc(C2=Nc3cccc4cccc(c34)N2)cc1	-1	-8	2	7	·
